HepG2 tox: kills HepG2 cells in TGF-b inhibitor counter-screen. Potency, µM (doses to about 46.1 µM), for inactives: at the top dose activity change, negative = cytotoxicity, hits mostly cytotoxic. AID 588856. 410,000 compounds, 0.76% hits. HepG2 CAGA-GFP viability, ATP luminescence, 18 h; note: potency is the fitted concentration of half-maximal effect
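HepG2 CAGA-GFP cells (1000/well, DMEM with 1% FBS) received compound, then TGF-beta at 500 pg/mL final, and were incubated 18 hours at 37 degrees C. Viability was read by CellTiter-Glo luminescence. Media-only wells were set as complete cell-killing and DMSO as no toxicity.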
TDP1 cell noCPT: qHTS for Inhibitors of human tyrosyl-DNA phosphodiesterase 1 (TDP1): qHTS in cells in absence of CPT; DT40 Tdp1-/- hTDP1 cells, no CPT, ATP luminescence, 48 h; 420,000 compounds, 15% hits; Potency, µM (titrated, usually from 46.2 µM), without a hit: at the highest dose activity change, negative = growth inhibition, most hits filed as inhibitors; note: potency is the fitted concentration of half-maximal effect; % is set by controls: 0 for no effect and ±100 for the full control effect; nearly all actives have a fitted effect of over 55% in size
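Compound effects on proliferation are scored in DT40 Tdp1-/-;hTDP1 cells in the absence of CPT. ATP levels (CellTiter-Glo luminescence) are recorded after a ≥48 hr, 37 °C incubation.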
TGFb inhibitor: inhibitors of TGF-b signaling | Potency, µM (titrated, usually from 46.1 µM), inactives show at the top dose activity, negative = inhibition, usual class: inhibitors | HepG2 CAGA-GFP TGF-b/SMAD3 reporter, GFP fluorescence, 18 h; TGF-beta stimulated, 500 pg/mL final | 410,000 compounds, 1.2% hits | AID 588855; note: potency is the fitted concentration of half-maximal effect; % is set by controls: 0 for no effect and ±100 for the full control effect; nearly all actives have a fitted effect of over 65% in size
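First, reporter cells (HEPG2 CAGA-GFP) rested 2 h at 37 degrees C. Next, compounds were pinned in and TGF-beta added to 500 pg/mL final. After 18 h, GFP was imaged per cell and summed per well.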
IL1B secr inh: inflammasome signaling inhibition, IL-1 beta readout | THP-1 LPS/ATP IL-1B secretion, AlphaLISA, 16 h; active compounds read low | 360,000 compounds, 4.7% hits | activity change, % at 57.5 µM; in the data active = activity change below about -50%; inconclusive = mostly about -30% to -49%; note: % is set by controls: 0 for no effect and ±100 for the full control effect
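Secreted IL-1B measured by AlphaLISA bead assay after 16 h compound exposure of THP-1 cells; compounds (final up to 57.5 uM) added 1 h before LPS (250 ng/mL) and ATP (1.25 mM) stimulation; lower signal means less secretion.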
ASM inhibitor: inhibitors of human secretory acid sphingomyelinase | P17405 | placental ASM, HMU-PC fluorogenic substrate, 60 min | Potency, µM (doses to about 57.5 µM), without a hit: at the highest dose activity change, negative = inhibition, hits mostly inhibitors | 340,000 compounds, 0.006% hits | AID 504937; note: potency is the fitted concentration of half-maximal effect
Target sequence (P17405 47-631 limits assumed): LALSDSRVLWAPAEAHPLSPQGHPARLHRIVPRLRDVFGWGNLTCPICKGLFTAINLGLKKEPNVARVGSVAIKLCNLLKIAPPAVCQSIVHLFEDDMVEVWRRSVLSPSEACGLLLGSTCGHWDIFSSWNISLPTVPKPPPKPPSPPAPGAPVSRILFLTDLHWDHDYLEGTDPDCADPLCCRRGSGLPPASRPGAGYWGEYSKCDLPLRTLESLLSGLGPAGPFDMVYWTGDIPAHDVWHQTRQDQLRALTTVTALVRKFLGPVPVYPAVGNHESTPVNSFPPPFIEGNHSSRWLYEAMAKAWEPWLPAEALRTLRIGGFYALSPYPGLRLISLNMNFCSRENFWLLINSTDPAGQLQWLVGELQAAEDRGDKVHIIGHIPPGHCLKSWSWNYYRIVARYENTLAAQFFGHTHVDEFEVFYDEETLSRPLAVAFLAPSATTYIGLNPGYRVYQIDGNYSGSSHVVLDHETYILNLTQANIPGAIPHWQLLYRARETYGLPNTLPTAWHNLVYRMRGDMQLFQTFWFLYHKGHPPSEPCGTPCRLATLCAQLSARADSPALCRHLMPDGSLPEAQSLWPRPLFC
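Human placenta-derived ASM enzyme was preincubated with compound for 10 minutes at room temperature, then given fluorogenic substrate HMU-PC0 (9 uM final) for 60 minutes at 37 °C; a pH 10 stop preceded fluorescence reading at Ex 386/Em 447 nm.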
TDP1 cell CPT: growth inhibition of DT40 Tdp1-/-;hTDP1 cells with camptothecin (screen for TDP1 inhibitors) | chicken DT40 Tdp1-/-;hTDP1 cells + 20 nM CPT, ATP luminescence, 48 h | Potency, µM (highest dose often 46.2 µM), for the others: at the highest dose activity change, negative = growth inhibition, actives largely listed as inhibitors | 420,000 compounds, 12% hits; note: potency is the fitted concentration of half-maximal effect; % is set by controls: 0 for no effect and ±100 for the full control effect; nearly all actives have a fitted effect of over 55% in size
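Cell growth measured by CellTiter-Glo luminescence after a minimum 48 h, 37 C compound exposure with 20 nM CPT in Tdp1-knockout DT40 cells stably expressing hTDP1, seeded 400/well; qHTS titration format.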
* hit, by the source's call; [ ] = another dose, or the depositor's remark. In the library only some 19% were active in any assay of this set; here they are far more common. Unless noted, calls come from the whole dose curve; as a rule, active = well fitted curve in the direction sought with a large enough effect; inconclusive = small, poorly fitted or top-dose-only effect, or another doubt; inactive = no such curve, though single readings can be large; an effect the other way counts as inactive or inconclusive.

How did O=C(CN1CCCN(S(=O)(=O)c2ccc(Br)s2)CC1)Nc1ccc(Cl)cc1 do in these assays?
HepG2 tox: -41%; TDP1 cell noCPT: inconclusive; TGFb inhibitor: 5%; IL1B secr inh: -76*; ASM inhibitor: -3%; TDP1 cell CPT: inconclusive

How did CCOC(=O)COc1c(Cl)cc(C2NC(=S)NC(c3ccccc3)=C2C(C)=O)cc1OC (stereo unspecified) do in these assays?
HepG2 tox: -34%; TDP1 cell noCPT: -27%; TGFb inhibitor: inconclusive; IL1B secr inh: -95*; ASM inhibitor: -4%; TDP1 cell CPT: -15%

How did CS(=O)(=O)c1ccc(Nc2nc(C(N)Cc3ccccc3)cs2)cc1 (stereo unspecified) do in these assays?
HepG2 tox: -14%; TDP1 cell noCPT: 21µM*; TGFb inhibitor: -4%; IL1B secr inh: 0; TDP1 cell CPT: inconclusive

Results for NC(=O)CC(NC(=O)c1cccc(Br)c1)c1ccc(N2CCN(c3ccc(F)cc3)CC2)c([N+](=O)[O-])c1 (stereo unspecified) ?
HepG2 tox: -16%; TDP1 cell noCPT: 13µM*; TGFb inhibitor: -32%; IL1B secr inh: -1; ASM inhibitor: 3%; TDP1 cell CPT: 23µM*

What do the screens show for `O=C(Nc1ccc(F)cc1F)c1cc(-c2ccc(Cl)cc2)on1`?
HepG2 tox: -14%; TDP1 cell noCPT: inconclusive; TGFb inhibitor: 5%; TDP1 cell CPT: -1%

What do the screens show for `CCOc1ccc2nc(N3CCC(C(=O)N4CCN(c5ccccn5)CC4)CC3)sc2c1`?
HepG2 tox: -28%; TDP1 cell noCPT: 6.5µM*; TGFb inhibitor: -9%; IL1B secr inh: -7; ASM inhibitor: -4%; TDP1 cell CPT: 5.8µM*

How did COc1ccc([C@H]2/C=C\CN(C(=O)c3ccc(C)cc3)[C@@H](C)C(=O)N2Cc2ccc(F)cc2)cc1 do in these assays?
HepG2 tox: -8%; TDP1 cell noCPT: 21µM*; TGFb inhibitor: inconclusive; IL1B secr inh: -6; ASM inhibitor: -2%; TDP1 cell CPT: inconclusive

Results for CC1(C(=O)NS(=O)(=O)c2ccccc2Cl)CCN1C(=O)Cc1ccc(Cl)cc1Cl (stereo unspecified) ?
HepG2 tox: -4%; TDP1 cell noCPT: -2%; TGFb inhibitor: -3%; IL1B secr inh: 6; TDP1 cell CPT: 5%

How did C[C@@H]1CN(Cc2ccc3c(c2)CN(Cc2cccc4c2OCO4)CCO3)C[C@H](C)O1 do in these assays?
TDP1 cell noCPT: -14%; TDP1 cell CPT: 13%[9.04 µM]

Results for C[C@H]1CN([C@@H](C)CO)C(=O)CCCn2nncc2CO[C@@H]1CN(C)C(=O)c1ccncc1 ?
HepG2 tox: 19%; TDP1 cell noCPT: -2%; TGFb inhibitor: 5%; IL1B secr inh: -17; TDP1 cell CPT: 14%

Results for CN(Cc1c(C(=O)N(C)Cc2ccccc2)nc2ccccn12)CC1Cc2ccccc2O1 (stereo unspecified) ?
HepG2 tox: -37%; TDP1 cell noCPT: 15µM*; TGFb inhibitor: -23%; IL1B secr inh: 1; ASM inhibitor: 1%; TDP1 cell CPT: 18µM*

Results for CCC(c1nnnn1-c1c(C)cccc1C)N1CCN(c2cccc(C(F)(F)F)n2)CC1 (stereo unspecified) ?
TDP1 cell noCPT: 15µM*; IL1B secr inh: 71; TDP1 cell CPT: inconclusive

What do the screens show for `COc1ccc(-c2nnc(SCc3cccc(Cl)c3)o2)cc1`?
HepG2 tox: -26%; TGFb inhibitor: -13%

How did COc1ccc(-c2nc3scc(CCNS(=O)(=O)c4ccc(C)cc4)n3n2)cc1 do in these assays?
HepG2 tox: 4%; TDP1 cell noCPT: inconclusive; TGFb inhibitor: -6%; TDP1 cell CPT: inconclusive

How did CCc1nnc(SCC(=O)NCCC2=CCCCC2)nc1CC do in these assays?
HepG2 tox: 1%; TDP1 cell noCPT: 3%; TGFb inhibitor: 5%; IL1B secr inh: 18; ASM inhibitor: 2%; TDP1 cell CPT: -17%

What do the screens show for `CCN(CC)C(=O)Oc1ccc2c(=O)c(-c3ccc(OC)cc3)c(C)oc2c1`?
HepG2 tox: -27%; TDP1 cell noCPT: -19%; TGFb inhibitor: -23%; IL1B secr inh: -7; ASM inhibitor: -4%; TDP1 cell CPT: -22%

What do the screens show for `O=C(COC(=O)Cc1ccc(-c2ccccc2)cc1)NCc1ccc(F)cc1`?
HepG2 tox: -14%; TDP1 cell noCPT: inconclusive; TGFb inhibitor: -16%; IL1B secr inh: -1; ASM inhibitor: 5%; TDP1 cell CPT: 6.5µM*

What do the screens show for `O=c1[nH]c(-c2ccccc2)nc(-c2ccccc2)c1Cl`?
HepG2 tox: 4%; TDP1 cell noCPT: -19%; TGFb inhibitor: 15%; IL1B secr inh: 8; ASM inhibitor: 3%; TDP1 cell CPT: 10%

How did CCOc1ccc2nc(N3CCCC(C(=O)NCc4ccccc4OC)C3)sc2c1 (stereo unspecified) do in these assays?
HepG2 tox: 10%; TDP1 cell noCPT: 23µM*; TGFb inhibitor: inconclusive; TDP1 cell CPT: inconclusive

What do the screens show for `O=C(NCCCc1nc2ccccc2n1CCCCOc1ccccc1)C1CCCCC1`?
HepG2 tox: -8%; TDP1 cell noCPT: 13µM*; TGFb inhibitor: inconclusive; TDP1 cell CPT: inconclusive

What do the screens show for `CS(=O)(=O)N(CCCC(=O)N1CCCCCC1)c1cccc(Cl)c1`?
HepG2 tox: 14%; TDP1 cell noCPT: 1%; TGFb inhibitor: 12%; IL1B secr inh: -7; ASM inhibitor: 0%; TDP1 cell CPT: -1%

Results for CCN(CC)c1c2c(c(C#N)c3nc4ccccc4n13)CCC2 ?
HepG2 tox: -32%; TDP1 cell noCPT: inconclusive; TGFb inhibitor: 10%; IL1B secr inh: 19; ASM inhibitor: 51%; TDP1 cell CPT: -18%

How did CC[C@]1(C(=O)OC)[C@H]2C(=O)N(C)C(=O)[C@H]2[C@H]2CN=C(SCc3ccc(C(=O)OC)cc3)N21 do in these assays?
HepG2 tox: 5%; TDP1 cell noCPT: -28%; TGFb inhibitor: 3%; IL1B secr inh: -7; ASM inhibitor: 6%; TDP1 cell CPT: inconclusive
